The campaign covered roughly 320,000 compounds. About 2,100 (0.66%) were called active. Not shown: some 53% with an inconclusive outcome. Calls follow the shape of the dose curve; as a rule, active = well fitted inhibition curve with a large enough effect in the signal ratio, with a control signal flat (not every such curve was filed as active); inconclusive = small, poorly fitted or top-dose-only effect, or effect the other way, or a change in a side signal; inactive = flat fitted curve, though single readings scatter; the % refers to the signal ratio. The list comes from a sample in which actives are over-represented; it also holds similar structures and randomly drawn compounds.
Assay: qHTS Assay for Lipid Storage Modulators in Drosophila S3 Cells;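 as to cell number change: cells counted by Cell Tracker Red CMTPX staining in the red channel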
Conditions: BODIPY lipid droplet fluorescence, 18-24 h, cells fed with added oleic acid; cell number change: measured here: cell count max response; series mostly up to 46.1 µM
Source text: NIH Molecular Libraries Probe Production Centers Network [MLPCN] NIH Chemical Genomics Center [NCGC] MLPCN Grant: 1 R03 MH085686-01 Assay Submitter (PI): Beller, Mathias; Max-Planck-Institut fur Biophysikalische Chemie NCGC Assay Overview: Storing lipids as a reservoir for energy or the anabolism of elementary metabolites is a common feature of probably all cells and is conserved from bacteria to humans. The universal cellular lipid storage organelle is the so-called lipid storage droplet (LD). Although ubiquitous, LDs share a simple structure composed of a hydrophobic core that harbors the storage lipids, which is shielded by a droplet-specific phospholipid monolayer to which proteins are attached. The current model of LD biogenesis involves an incorporation of the lipid core into the membrane leaflets of the endoplasmic reticulum (ER) followed by a subsequent budding-like maturation of a LD, which ultimately pinches off. Once released, LD volume can increase by localized lipogenesis or fusion of existing droplet. Storage lipids are re-mobilized enzymatically by lipase activity. Lipase regulation in the adipocyte is heavily studied and involves multiple components including catecholamine signaling, the LD-associated proteins Perilipin and comparative gene identification (CGI-58) and at least two lipases named hormone sensitive lipase (HSL) and adipocyte triglyceride lipase (ATGL). LD regulation outside of the adipocyte is poorly understood and only few components are known. However, there is an urgent need to learn more about ectopic fat depots as mislocalized storage of lipids, for example in the liver or muscle, is an eminent health problem associated with insulin resistance or the metabolic syndrome. We developed a laser-scanning cytometer assay to enable 1,536-well screening and combined the results of the small molecules screen with an RNAi database based on lipid storage.
Triacsin C (Sigma-Aldrich T-4540), an inhibitor of long-chain fatty acyl CoA synthetase that blocks synthesis of triglycerides, was used as a positive control for lipid under-storage. A total of 23 nL of compound solution of different concentrations were transferred to the assay plates using a Kalypsys pin tool equipped with a 1,536-pin array containing 10-nL slotted pins (FP1S10, 0.457-mm diameter, 50.8 mm long; V&P Scientific). One microliter of oleic acid (400 uM) was added, and the plate was lidded with stainless steel rubber gasket lined lids containing pinholes. […] Fluorescence was detected by excitation of the fluorophores with a 488-nm laser on an Acumen Explorer (TTP Lab Tech). The total intensity in channel 2 (500-530 nm) reflected lipid droplet accumulation. Cells were detected using channel 3 (575-640 nm) with 5-um width and 100-um depth filters. The ratio of the number of objects in PMT channel 2 over the number of objects in PMT channel 3 was also calculated. Percent activity was computed relative to an internal control (100% inhibited lipid droplet deposition due to the presence of 20 uM Triacsin C), which was added to 32 wells/plate.
Potency is read from the fitted curve at half-maximal effect.

| Structure (SMILES) | Potency | cell number change [%] |
| --- | --- | --- |
| Cc1c(C(=O)N2CCCCCC2)c(S(=O)(=O)Nc2cccc(F)c2)c(C)n1C | inactive |  |
| CC1(CCc2ccccc2)NC(=O)N(CC(=O)O)C1=O (centres undefined) | inactive | -3.79 |
| CCOc1ccccc1C(=O)n1nc2nc(C)cc(C)c2c1N | inactive | 6.26 |
| CC1(C)CC(=O)C(CC(=O)NC(=O)NCc2ccccc2)=C(O)C1 | inactive | 9.3 |
| CC(NC(=O)CN(c1ccc(Br)cc1)S(C)(=O)=O)c1ccccc1 (centres undefined) | inactive | 6.99 |
| CC(=O)NCCOC(=O)Nc1ccncc1 | 18.4 µM (active) | -23.8 |
| COC(=O)c1[nH]c(C)c(/C(O)=C2\C(=O)C(=O)N(CCN(C)C)C2c2cccc(OC)c2OC)c1C (centres undefined) | inactive | -3.7 |
| CCOc1ccc(CNC(=O)C(C)n2nc(C)c3c(C)n(-c4ccccc4)nc3c2=O)cc1 (centres undefined) | inactive |  |
| NC(=O)C1=C[C@@H](C2CCCCC2)C[C@@H](OCCCCO)O1 | inactive | 1.59 |
| COc1ccc(NS(=O)(=O)c2ccc3c(c2)N(C(C)=O)CC(C)S3)c(OC)c1 (centres undefined) | inactive | 6.52 |
| O=C(Nc1nc2ccc([N+](=O)[O-])cc2s1)C1CCCO1 (centres undefined) | inactive | -16.8 |
| O=C(O)CCC(=O)Nc1ccc(/C=C/C(=O)C2CC2)cc1 | inactive | 0.554 |
| CN1CCCC(C(=O)C(C#N)c2ccccc2)C1 (centres undefined) | 29.1 µM (active) | -21.6 |
| O=C(CCCCCNC(=O)N1CCn2c1nc1ccccc12)NCc1ccccc1 | inactive | 11.3 |
| CN(C)C(=O)c1c2c(nc3ccccc13)CCCC2 | inactive | 1.75 |
| Cc1ccc(NC(NC(=O)c2cccs2)C(Cl)(Cl)Cl)cc1C (centres undefined) | inactive | 4.44 |
| COc1ccc(CN2CCC(C)CC2)cc1OCc1ccccc1 | inactive | 4.43 |
| C/C(=N\Nc1cc(N2CCOCC2)nc(C)n1)c1ccc(F)cc1 | inactive | -23.7 |
| Cn1c(SCc2cccc(C#N)c2)nc2ccccc2c1=O | inactive | 7.25 |
| CCCc1ccc2oc(C(=O)N3CCC(O)CC3)c(C)c2c1 | inactive | 4.78 |
| Nc1[nH][nH]c(=O)c1N=Nc1cccc(Cl)c1 | inactive | 1.25 |
| Cc1ccn(CC(C)C(=O)O)n1 (centres undefined) | inactive | 3.92 |
| COC(=O)CN1C(=O)N/C(=C/c2ccc(OC)cc2)C1=O | inactive | -7.72 |
| O=C(O)Cn1cc(C(=S)N2CCOCC2)c2ccccc21 | 23.1 µM (active) | -0.629 |

| Structure (SMILES) | Potency | cell number change [%] |
| --- | --- | --- |
| Cc1cc(/C=C2/C(=O)N(C)C(=S)N2C)ccc1N1CCCC1 | 4.47 µM (active) | -25.4 |
| CN(Cc1c(F)cccc1Cl)C(=O)c1ccc2ccccc2n1 | inactive | 19.7 |
| NC(=O)c1c(NC(=O)c2ccc(F)cc2Cl)sc2c1CCC2 | inactive | 3.89 |
| O=C(OCCCN=C1NS(=O)(=O)c2ccccc21)c1ccc(F)cc1 | inactive | -17.4 |
| O=C(NCCCN1CCOCC1)c1ccc2c(c1)N(Cc1ccccc1)C(=O)c1ccccc1S2=O (centres undefined) | inactive | -4.72 |
| CCc1cccc(NC(=O)c2ccc3c(=O)n4c(nc3c2)CCCCC4)c1 | inactive | -2.31 |
| CCO[C@@H]1OC(C(=O)NC2CC2)=C[C@H](c2csc3ccccc23)[C@H]1CCCO | inactive | 0.265 |
| Cc1cccn2c(=O)c3cc(C(=O)NCCC4=CCCCC4)n(C)c3nc12 | 18.4 µM (active) | -17.7 |
| CCCc1cc(=O)oc2c(C)c(OCC(=O)NCCCN3CCOCC3)ccc12 | inactive | 7.37 |
| CCC(C)NCCCOc1cc(Cl)ccc1Cl (centres undefined) | inactive | 12.7 |
| CC(C)(C)n1nc2c(c1NC(=O)c1ccc(Br)o1)CS(=O)C2 (centres undefined) | inactive | 12.2 |
| Cc1ccc2c(COC(=O)c3ccccc3Cl)cc(=O)oc2c1 | 1.64 µM (active) | 0.403 |
| O=C(c1c(F)cccc1F)N(C1CCCCC1)C1CCCCC1 | inactive | -23 |
| Cc1nn(C(C)C(=O)NC2C(=O)N3C(C(=O)O)=C(CSc4nnnn4C)CSC23)cc1Cl (centres undefined) | inactive | -1.98 |
| Cc1cc(C(=O)CN2C(=O)C(=O)N(Cc3ccccc3)C2=O)c(C)n1Cc1ccc(F)cc1 | inactive | -8.57 |
| Cc1ccc(C2C(C(=O)c3cc4ccccc4o3)=C(O)C(=O)N2CCN2CCOCC2)cc1 (centres undefined) | inactive | -0.236 |
| COC(=O)C1=NN(C(C)(C)CC(C)=O)C2C(=O)N(C3CCCCC3)C(=O)C12 (centres undefined) | inactive | -0.806 |
| C/C(=N/NC(=O)c1ccc2nc[nH]c2c1)c1cccs1 | inactive | 9.11 |
| Cc1ccc(CS(=O)(=O)CC(C)(O)c2ccccc2)cc1 (centres undefined) | inactive | 15.3 |
| Cc1nnsc1C(=O)NC1CCCc2c1cnn2-c1ccccc1F (centres undefined) | 4.11 µM (active) |  |
| O=C(c1cnccn1)N1CCN(c2ccccc2F)CC1 | inactive | -10.1 |
| CCCN(CC1CC1)C(=O)COC(=O)c1oc2c(F)cccc2c1C | 1.64 µM (active) | 1.1 |
| CC(C)c1nnc(NC(=O)COc2ccccc2[N+](=O)[O-])s1 | inactive | 0.142 |
| Cc1ccc(C(=O)Nc2cccc(C(=O)NC3CCCC3)c2)cc1 | 14.6 µM (active) | 21.4 |

| Structure (SMILES) | Potency | cell number change [%] |
| --- | --- | --- |
| CCN(CC)CCCNC(=O)c1cn(CC)c2cc(N3CCN(C(=O)c4ccco4)CC3)c(F)cc2c1=O | inactive | 3.82 |
| COc1ccc([N+](=O)[O-])cc1NCC(=O)Nc1cc(S(=O)(=O)N2CCCCC2)ccc1C | 16.4 µM (active) | -23.1 |
| CCOc1ccc(NC(=O)Nc2cccc(C(=O)O)c2)cc1 | inactive | 14.2 |
| CC(=O)Nc1ccc(NC(=S)NC(=O)C2CCCC2)cc1 | inactive | 16.2 |
| COc1ccc2nc(NC(=S)NC(=O)c3ccco3)sc2c1 | inactive | 10 |
| CCOc1ccc(C2C(C(=O)c3cccs3)=C(O)C(=O)N2CCN2CCOCC2)cc1 (centres undefined) | inactive | 7.61 |
| COCCCNC(=O)CCC(=O)NNc1nc2ccccc2c2nc(-c3ccccc3)nn12 | inactive | 5.05 |
| O=c1cc(N2CCc3ccccc3C2)[nH]c(=O)n1-c1ccc(Br)cc1 | inactive |  |
| Cc1ccc(C(=O)CSc2nnc(-c3ccccc3)n2-c2ccccc2)o1 | inactive | 6.85 |
| Cc1onc(-c2ccccc2Cl)c1C(=O)N1CCC(C)CC1 | inactive | -10.5 |
| Cc1cccc(NCc2ccc(Br)cc2)n1 | inactive | -13.5 |
| Cc1c(NC(=O)COc2cccc(F)c2)c(=O)n(-c2ccccc2)n1C | inactive | -5.04 |
| O=C(O)CSc1nnc(-c2ccc(Cl)cc2Cl)n1Cc1ccccc1 | 5.8 µM (active) | -15.2 |
| COc1ccc(C)cc1NC(=O)c1ccccc1NS(=O)(=O)c1ccc(Cl)s1 | inactive |  |
| Cc1cc(NC(=O)c2cccc(F)c2)no1 | inactive | 9.9 |
| Cc1ccc(/C=N/NC(=O)CSc2nc3ccccc3[nH]2)o1 | inactive | 23.1 |
| COc1ccc(NC2=NC3(CCCCC3)N=C(N)N2)cc1 | inactive | -9.76 |
| Cc1ccc(OCC(=O)Nc2cccc(-c3nnc(-c4ccccc4)o3)c2)cc1 | inactive | 1.35 |
| CC(C)C(c1nnnn1C1CCCC1)N(C)C1CCCCC1 (centres undefined) | 5.17 µM (active) | -2.08 |
| Cc1ccc(-n2c(C)cc(C(=O)COC(=O)c3ccc[nH]c3=O)c2C)cc1C | inactive | -2.22 |
| CCc1cccc2cc3c(N)c(C(=O)Nc4ccc(S(=O)(=O)N5CCCC5)cc4)sc3nc12 | 5.8 µM (active) | 0.905 |
| CCOC(=O)C1CCN(C(=O)CSc2c3c(nc4ccccc24)CCC3)CC1 | inactive | 8.19 |
| S=C1NCCOCCOCCOCCN1 | inactive | -10.7 |
| CCC/C(C)=N/NC(=O)c1ccccc1O | inactive | 9.25 |

| Structure (SMILES) | Potency | cell number change [%] |
| --- | --- | --- |
| CC(C)c1ccc(OCCCN2CCCC2)cc1 | inactive | 0.741 |
| COc1cccc(NC(=O)c2ccc3nc(C)sc3c2)c1 | inactive | 0.275 |
| COc1cccc(C(=O)N(Cc2nc(-c3cccc(C)c3)no2)C(C)C)c1OC | 18.4 µM (active) | -16.8 |
| Cn1c2ccccc2c2nnc(SCC(=O)NC3CCCC3)nc21 | inactive | -23.7 |
| CCC1CN(C(=O)N2CCC(C(=O)NCCc3ccc(OC)c(OC)c3)CC2)c2ccccc2O1 (centres undefined) | inactive | 5.9 |
| CCOC(=O)c1c(C)[nH]c(NC(=O)Nc2ccc(NC(C)=O)cc2)c1C | inactive | 22.7 |
| COc1ccc(CN2C(=O)c3cccnc3C2=O)cc1S(=O)(=O)N(C)c1ccc(C)cc1 | inactive | 8.02 |
| O=C(Nc1cccc(F)c1)c1ccccc1 | inactive | -17.1 |
| CCCc1ccc2oc(C(=O)N3CCN(CC(=O)NC(C)C)CC3)c(C)c2c1 | 4.11 µM (active) | -11.6 |
| O=C(Nc1ccc(F)cc1)c1ccccc1 | inactive |  |
| CC1CCC(NC(=O)COC(=O)c2cccnc2Cl)CC1 (centres undefined) | inactive |  |
| CCOC(=O)C1(C)NC(c2cccc(C)c2)C2C(=O)N(c3ccccc3)C(=O)C21 (centres undefined) | inactive | 1.72 |
| CCN1c2ccc(S(=O)(=O)N3CCOCC3)cc2N(Cc2ccc(OC)cc2)C1C (centres undefined) | inactive | 13.6 |
| COc1cccc(OCc2cc(C(=O)N3CCN(C(C)=O)CC3)no2)c1 | inactive | 19 |
| CCN=C1S/C(=C/c2ccc(-c3ccc(F)cc3)o2)C(=O)N1CC | 18.4 µM (active) | 4.49 |
| O=C(CCN1C(=O)/C(=C\c2ccccc2F)SC1=S)N1CCCCC1 | inactive | 13.6 |
| COCCCn1c(C(=O)N2CC(C)OC(C)C2)cc2c(=O)n3cccc(C)c3nc21 (centres undefined) | inactive | 0.298 |
| O=S(=O)(Nc1cccc(-n2cnnn2)c1)c1ccccc1C(F)(F)F | inactive | -11 |
| Cc1nc(Cl)sc1C(=O)Nc1cccc(Cl)c1 | inactive | 2.35 |
| CC1CC(c2ccccc2)=Nc2ccccc2N1 (centres undefined) | 0.82 µM (active) | 13.7 |
| COc1ccc(NC(=O)CSc2nc3ccccc3nc2N2CCCC2)cc1 | inactive | -11.5 |

Reference: PubChem BioAssay AID2685 (National Center for Advancing Translational Sciences (NCATS), 2010)
